# From ChEMBL document CHEMBL4513216, “Probing the Open Global Health Chemical Diversity Library for Multistage-Active Starting Points for Next-Generation Antimalarials” (ACS Infect Dis, 2020)
# Hit rate of the full screen: of about 68,000 compounds, about 2,700 (4%) showed an effect of 50% or more. Only a selection was taken, and strong results are over-represented in it overall.
# Tested on: Plasmodium berghei
# Experiment: Screen against P. berghei liver stage (PbLuc), transformed with Luciferase, at 2uM
# Format: functional, HepG2
# Conditions: tested at 2 uM
row,Structure (SMILES),INHIBITION [%]
1,Cc1nc(C)n(CC2CCCN2Cc2cn3c(C)cccc3n2)n1 (stereo not drawn),-17.11
2,CCOc1ccc(Br)cc1C1CCCCN1 (stereo not drawn),-0.44
3,Cc1nc(Nc2ncc(C)s2)cc(C2CCCN2)n1 (stereo not drawn),-30.88
4,CC(C)C(O)CNC(=O)Nc1cccc(-c2nccs2)c1 (stereo not drawn),-2.23
5,CC(CNC(=O)N1CCC(CO)CC1)Cc1cccs1 (stereo not drawn),21.24
6,O=C(Cc1ccncc1)N(CCO)CCSc1ccc(Cl)cc1,47.2
7,CN(C)CC1CN(Cc2nc(-c3cccnc3)no2)CCO1 (stereo not drawn),52.17
8,CC(=O)N1CCC(C(=O)NCCN2CCC(C)CC2)CC1,44.99
9,Cc1cnc(C(=O)N2CCN3C[C@H](OCc4cccnc4)C[C@H]3C2)cn1,-35.38
10,Cc1cccc(OCCNC(=O)CN2CCc3cncnc3C2)c1,51.94
11,COc1ccc(NC(=O)C(c2ccc(OC)cc2)N2CCOCC2)cc1 (stereo not drawn),27.22
12,c1csc(N2CCN(c3ncnc4sccc34)CC2)n1,16.93
13,Cc1cc(=O)n2ncnc2n1CC(O)c1cc(Cl)ccc1Cl (stereo not drawn),50.59
14,COCCS(=O)(=O)NC(C)c1ccc(-n2nc(C)cc2C)cc1 (stereo not drawn),-25.82
15,CC(C)NC(=O)N1CCc2onc(C(=O)NCCN(C)C)c2C1,42.62
16,CCNc1cc2c(nn1)CCN(C(=O)C(C)c1c(C)noc1C)C2 (stereo not drawn),-45.83
17,CC(C)C1CN(C(=O)c2cc(=O)[nH]c(=O)[nH]2)CCCN1CC1CC1 (stereo not drawn),-15.77
18,O=C(CCc1nc(C2CC2)no1)c1ccc(F)c(F)c1,-44.84
19,CCN1CCOC(CNCc2ccc(C)s2)C1 (stereo not drawn),-19.02
20,Cn1ccnc1CN1CC[C@H](O)[C@@H](n2ccc(=O)[nH]c2=O)CC1,31.14
21,COc1ccc(C(=O)NCc2ccco2)nn1,65.1
22,O=c1[nH]c2ccccc2c2c1CCO2,-66.7
23,CN(C)C(=O)CN1CC[C@H]2[C@H]1CCN2c1ncccn1,22.18
24,CCN(Cc1cccc2c1OCO2)C(=O)NCc1ccccn1,-5.39
25,Cc1csc(CNC(=O)NC(C)c2ccc3c(c2)OCCO3)n1 (stereo not drawn),39.83
26,CC(C)CN1CCC2(COCc3cnc(-c4ccccc4)nc32)C1 (stereo not drawn),5.22

row,Structure (SMILES),INHIBITION [%]
1,Fc1ccc(-c2nnc(CN3CCOC(Cn4cncn4)C3)o2)cc1 (stereo not drawn),-77.99
2,O=C(Cc1ccc2c(c1)OCO2)N1CCCN(c2ccccc2)CC1,-50.86
3,CCCS(=O)(=O)N1C[C@@H]2CN(Cc3ccoc3)CCO[C@@H]2C1,33.4
4,CN(C)c1nc(N2CCCC2)nc2c1CCN(Cc1nccn1C)CC2,55.92
5,c1cnc(NC[C@@H]2CCC[C@@H]3CN(Cc4csnn4)C[C@@H]32)nc1,55.7
6,CN(C)CCn1ccnc1C1CCCN(c2nccc3ccccc23)C1 (stereo not drawn),49.94
7,O=C(c1ccccc1O)N1CCN(C(=O)C2CCC2)CC1,51.31
8,COc1cc(C)ccc1C(=O)N1CCC2(CCC(=O)N(C(C)C)C2)CC1,-4.62
9,CCn1cc(CN2C[C@@H]3CCCN3C[C@H]2CCSC)cn1,-25.95
10,CN1CCN(CC2(O)CCCN(C(=O)Cc3cccc(O)c3)CC2)CC1 (stereo not drawn),12.6
11,CSc1ccccc1-n1ccnc1-c1cn(C2CCNCC2)nn1,14.55
12,Cc1ccc(F)cc1NC(=O)CCn1cncn1,5.31
13,CC(C)CN1CCC(NC(C)c2ccccc2-n2cccn2)CC1 (stereo not drawn),12.11
14,COc1cccc(CN(C)S(=O)(=O)N2CCOCC2)c1,11.97
15,COc1ccnc(N(C)Cc2csc(C)n2)n1,-21.99
16,c1ccn2cc(CN3CCCC(c4ccn[nH]4)C3)nc2c1 (stereo not drawn),13.4
17,COc1cccc(NC(=O)C(C)Cn2cc(Cl)cn2)c1 (stereo not drawn),36.45
18,CNC(=O)NC(=O)CN1CCN(CC(F)(F)F)CC1(C)C,21.03
19,COc1ccnc(N2CCN(C(=O)c3csnn3)CC2)n1,36.66
20,Cc1cc(C(=O)N2CCCC(Cn3cc(C4CC4)nn3)C2)nc(C)n1 (stereo not drawn),15.27
21,Cc1cnn(C2CN(CC(=O)N(C)Cc3ccc(C)o3)C2)c1,62.51
22,Cc1cc(NC(=O)CN2CCCC2c2noc(C)n2)n(C(C)(C)C)n1 (stereo not drawn),7.71
23,COCCN1C[C@@H]2CC[C@H]1CN(C(=O)CCc1c(C)nn(C)c1C)C2,-23.17
24,CC[C@@H]1N(CC2CC2)CCC[C@]12CCC(=O)N2,10.49
25,Cn1cc(C2CCCN2Cc2csc(C(C)(C)C)n2)cn1 (stereo not drawn),-10.66
26,O=S(=O)(c1ccccc1)N1CCC2(CCCN2Cc2cccc(Cl)c2)C1 (stereo not drawn),35.26

row,Structure (SMILES),INHIBITION [%]
1,Cc1cc(C[S+]([O-])CC(=O)NCc2cccc(Cl)c2)no1 (stereo not drawn),-11.2
2,Cc1cc(C(=O)N2CCN(CC(O)Cn3cccn3)CC2)c(C)o1 (stereo not drawn),12.62
3,COc1ccc(C(=O)N2CCOCC2c2ccc(C)o2)cc1 (stereo not drawn),39.93
4,CC(=O)NCCC1CCCCN1S(=O)(=O)c1cccc(Cl)c1 (stereo not drawn),-12.13
5,c1ccc(-c2ccc(C3CNCCO3)nc2)cc1 (stereo not drawn),36.92
6,Cc1cc(C2CCCN(C(=O)COc3cc(C)on3)C2)n[nH]1 (stereo not drawn),60.64
7,COCCN1C(=O)CCC12CCC(NCc1cccnc1OC)CC2 (stereo not drawn),12.95
8,Cc1ccc(C(=O)N2CCC3(CCN(c4ccsc4)C3=O)C2)cn1 (stereo not drawn),52.66
9,Cc1occc1C(=O)N1CCn2c(COCC3CC3)cnc2C1C (stereo not drawn),-5.65
10,Cn1cc(CN2C[C@H]3CCC[C@@]3(COc3ccccn3)C2)cn1,4.38
11,COc1ncnc(N(C)C)c1NC(=O)Cc1c[nH]c2ccc(F)cc12,62.92
12,N#Cc1ccccc1N1CCCN(C(=O)CCc2ccsc2)CC1,-107.32
13,Cc1ccccc1-c1noc(C2CC(C(C)C)=NO2)n1 (stereo not drawn),-10.37
14,CC(CCNC(=O)NCCc1ccncc1)c1ccccc1 (stereo not drawn),54.29
15,Cc1c(NC(=O)NC2CCCC2)cccc1C(=O)N1CCSCC1,-12.09
16,COc1ccccc1N1CCN(C(=O)c2ccnc(N(C)C)c2)CC1,56.78
17,CC=C(C)C(=O)NS(=O)(=O)c1ccc(Cl)cn1,-40.56
18,CC(=O)N(Cc1ncc(C)o1)C1CCN(Cc2ccncc2Cl)C1 (stereo not drawn),53.72
19,O=C(NCCc1ccncc1)c1ccc(S(=O)(=O)NC2CCC2)cc1,28.85
20,CC1CCN(C(=O)[C@H]2CC[C@@H]3[C@@H](CCN3Cc3nccs3)O2)CC1,53.46
21,Cc1ccc(-n2nnc(C(=O)NC(C)C)c2C2CC2)cc1,82.5
22,CCN(CC(=O)NCc1nc(C2CC2)no1)Cc1ccc(Cl)cc1,-37.68
23,O=C(CCCC(=O)NCc1cccc(Br)c1)NCCN1CCCC1,-32.11
24,CCNC(=O)N(C)Cc1ccc(SC)c(OC)c1,-53.99
25,CC(C)c1cccc(S(=O)(=O)NCCCN2CCC(O)CC2)c1,-13.21
26,Cc1cnn(CC2CCCCN2CCCS(N)(=O)=O)c1 (stereo not drawn),8.1

row,Structure (SMILES),INHIBITION [%]
1,O=C(c1ccc(O)nc1)N1CCN(C(=O)c2ccc(F)cc2F)CC1,19.06
2,Cc1noc(C)c1C(=O)N1CCC(n2cccn2)CC1,61.52
3,CCc1ncc(S(C)(=O)=O)c(C2CCCNC2)n1 (stereo not drawn),18.8
4,COCCOc1ncccc1C(=O)N1CCCCC1c1nccs1 (stereo not drawn),-10.05
5,CCS(=O)(=O)CC(=O)Nc1ccccc1N1CCc2ccccc21,6.07
6,O=C(CSc1nnc[nH]1)NCc1sccc1Br,32.1
7,CCCNC(=O)C1CCN(CC2(O)CCC(C)CC2)CC1 (stereo not drawn),50.03
8,CN1CCCN(C(=O)c2cnc(Cc3c(Cl)cccc3Cl)nc2O)CC1,-116.99
9,CC(=O)N[C@@H]1CN(Cc2ccccc2C#N)C[C@H]1c1ccc(C)cc1,28.19
10,CCC(=O)N1CCC2(CC1)CC(CC(=O)N(C)C)c1ccc(F)cc12 (stereo not drawn),-0.45
11,Cc1ccc(OC(C)CNC(=O)c2c[nH]nn2)cc1 (stereo not drawn),-9.5
12,COc1cc(CN(C(=O)Nc2cccnc2OC)C2CC2)ccc1O,-34.31
13,COCCn1cc2c(n1)C(CNS(C)(=O)=O)OCC2 (stereo not drawn),35.07
14,CC(C)c1nc2n(n1)CC(NCc1nnc(C3CC3)o1)CC2 (stereo not drawn),-30.61
15,CC(C)c1noc(-c2ccc(NCCCN3CCCC(O)C3)nc2)n1 (stereo not drawn),22.57
16,COc1cc(C(=O)O)cc(I)c1OCC(=O)NCCc1ccccc1,56.69
17,CC(C)n1nc(CN2CCOCC2)c2c1CN(C(=O)c1ccno1)C2,29.3
18,COc1ccccc1CCN1CCCC(CN(C)Cc2cc(C)n[nH]2)C1 (stereo not drawn),-24.74
19,CCN(CC)CCNC(=O)c1cnc(-c2ccccc2)nc1,-16.21
20,Cc1ccccc1-c1cc(C(=O)NCCN2CCCS2(=O)=O)[nH]n1,36.65
21,Cc1nc2cc(O)nn2c(C)c1CCC(=O)N(C)Cc1cscn1,-1.73
22,CCn1ncc(CN2CCN(C(=O)Cn3cc(Br)c(C)n3)CC2)c1C,-22.24
23,CN(Cc1ccon1)C(=O)CN1C(=O)OC(C)(C)C1=O,70.76
24,N#Cc1cc(F)c(N2CCC(NS(=O)(=O)c3cccs3)CC2)c(F)c1,24.17
25,CC(=O)N1C[C@H]2CC[C@@H](C1)N(S(=O)(=O)c1ccc(C#N)cc1Cl)C2,-0.38
